This note sets out measurements from PubChem BioAssay (NCATS).

In one assay the test system is W2. Kind of assay: qHTS profiling for inhibitors of Plasmodium falciparum proliferation (AID 504749). Further: nearly all actives have a fitted effect of over 60% in size. The following applies: P. falciparum in erythrocytes, SYBR Green DNA, 72 h; series mostly up to 28.7 µM. The gist of the method: (§1)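 SYBR Green fluorescence of parasite DNA, read after lysis and overnight dark incubation, measured growth over 72 h in erythrocyte culture at 0.3% parasitemia and 2.5% hematocrit. Data normalised to DMSO and 0.29 uM artemisinin, with plate-drift correction.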
Background: Quantitative high-throughput screening tests each substance at several concentrations.

Another assay concerns TAB165. Described as above. The following applies: P. falciparum in erythrocytes, SYBR Green DNA, 72 h; series mostly up to 28.7 µM. Summed up: as §1

Inconclusive results are not listed. Unmarked numbers belong to inactive results. The source made the active and inactive calls. The call rests on the fitted dose curve; in most records, active means well fitted inhibition curve with a large enough effect; inconclusive means small, poorly fitted or top-dose-only effect; inactive means flat fitted curve, though single readings scatter. Peptide text beside a SMILES is read from it.
Potency means the concentration at half of the fitted maximal effect.

With `CC1=C(/C=C/C(C)=C/C=C/C(C)=C/CO)C(C)(C)CCC1`, the Potency in the assay on W2 was 7.57 µM (active).

For the compound `CC(=O)N[C@@H](CC(=O)O)C(=O)N[C@@H](CCC(=O)O)C(=O)O` (Ac-Asp-Glu-OH), the Potency entry in the assay with TAB165 and with W2 was “inactive” each time.

In the case of `Cc1c(C)c2c(c(C)c1O)CC[C@@](C)(CCC[C@@H](C)CCC[C@@H](C)CCCC(C)C)O2`, the Potency entry in the assay with TAB165 and in the assay on W2 was “inactive” in each case.

With `COC(F)(F)C(Cl)Cl`, the Potency result in the assay with TAB165 and in the assay with W2 was “inactive” throughout.

For `COc1cc(-c2ccc(-[n+]3nc(-c4ccccc4)nn3-c3ccc([N+](=O)[O-])cc3)c(OC)c2)ccc1-[n+]1nc(-c2ccccc2)nn1-c1ccc([N+](=O)[O-])cc1`, in the assay with W2, the Potency is 12 µM (active).

On to `O=S(=O)(O)c1ccc2c(N=Nc3ccc(S(=O)(=O)O)c4ccccc34)c(O)c(S(=O)(=O)O)cc2c1`, for which the Potency result with TAB165 and in the assay with W2 was “inactive” in each case.

For `CC(NNC(=O)c1ccccc1)c1ccccc1` (stereo unspecified), the Potency entry in the assay on TAB165 and with W2 was “inactive” throughout.

As to `Cc1cn([C@H]2C[C@H](O)[C@@H](CO)O2)c(=O)[nH]c1=O`, the Potency entry with TAB165 and with W2 was “inactive” each time.

On to `C[C@H]1C[C@H]2[C@@H]3CCC4=CC(=O)C=C[C@]4(C)[C@@]3(F)[C@@H](O)C[C@]2(C)[C@@]1(O)C(=O)CO`, for which the Potency entry in the assay on TAB165 and with W2 was “inactive” in each case.

Consider `C[C@@H]1CCC2[C@@H](C)[C@@H](O)O[C@@H]3O[C@@]4(C)CC[C@@H]1[C@@]23OO4` (stereo partly specified), for which the values for the Potency in the assay on TAB165 and in the assay with W2 were 0.0009 µM (active) and 0.0005 µM (active), respectively.

As to `CC[N+](C)(C)Cc1ccccc1Br`, the Potency result in the assay on TAB165 and in the assay with W2 was “inactive” throughout.

As to `CCNC(=O)[C@@H]1CCCN1C(=O)[C@H](CCCN=C(N)N)NC(=O)[C@H](CC(C)C)NC(=O)[C@@H](Cc1c[nH]c2ccccc12)NC(=O)[C@H](Cc1ccc(O)cc1)NC(=O)[C@H](CO)NC(=O)[C@H](Cc1c[nH]c2ccccc12)NC(=O)[C@H](Cc1cnc[nH]1)NC(=O)[C@@H]1CCC(=O)N1`, the Potency with TAB165 was 3.16 µM (active); in the assay with W2, 0.849 µM (active).

On to `Clc1cc(Cl)c(OCC#CI)cc1Cl`, for which the Potency in the assay with TAB165 was 11.2 µM (active); in the assay on W2 it was 10.7 µM (active).

In the case of `CCCC(=O)O[C@]1(C(=O)CCl)[C@H](C)C[C@@H]2[C@H]3CCC4=CC(=O)C=C[C@]4(C)[C@@]3(F)C(=O)C[C@@]21C`, the Potency in the assay on TAB165 was 2 µM (active); in the assay on W2, 1.51 µM (active).

As for `COC(=O)CCC(=O)CN`, the Potency entry in the assay on TAB165 and with W2 was “inactive” throughout.

Take `CC(C)=O`: the Potency result in the assay on TAB165 and in the assay on W2 was “inactive” in each case.

Turning to `CCOC(=O)C1=C(C)NC(C)=C(C(=O)OCC)C1c1ccccc1C=CC(=O)OC(C)(C)C`, the results for the Potency in the assay on TAB165 and in the assay on W2 were 11.2 µM (active) and 6.75 µM (active), respectively.

`Cc1cc(C(=O)NNCc2ccccc2)no1`: the Potency result with TAB165 and with W2 was “inactive” in each case.

On to `C=C1C(=CC=C2CCC[C@@]3(C)[C@@H]2CC[C@H]3[C@H](C)CCCC(C)C)C[C@@H](O)C[C@@H]1O`, for which the Potency in the assay with W2 is 9.53 µM (active).

Regarding `CCOc1ccc(N=Nc2ccc(N)cc2N)cc1`, the Potency result in the assay on W2 is “inactive”.

For the compound `CC1(C)S[C@@H]2[C@H](NC(=O)[C@@H](NC(=O)N3CCNC3=O)c3ccccc3)C(=O)N2[C@H]1C(=O)O`, the Potency entry in the assay on TAB165 and in the assay with W2 was “inactive” throughout.

Regarding `Oc1cc(O)c2c(c1)OC(c1ccc(O)c(O)c1)C(O)C2` (stereo unspecified), the Potency result in the assay on TAB165 and with W2 was “inactive” throughout.

Turning to `O=C(O)CN(CCN(CC(=O)O)CC(=O)O)CC(=O)O`, the Potency entry in the assay on TAB165 and with W2 was “inactive” each time.

For the compound `CCCCCCC(O)C/C=C/CCCCCCCC(=O)O` (stereo unspecified), the Potency result in the assay with TAB165 and with W2 was “inactive” throughout.

Take `CCN(CC)Cc1cc(Nc2ccnc3cc(Cl)ccc23)ccc1O`: the results for the Potency in the assay on TAB165 and in the assay on W2 were 0.0447 µM (active) and 0.051 µM (active), respectively.

As for `Cc1ccccc1`, the Potency entry in the assay with TAB165 and with W2 was “inactive” each time.

On to `CCCCCCOc1ccc(C(=N)N(CCCC)CCCC)c2ccccc12`, for which the results for the Potency in the assay on TAB165 and in the assay with W2 were 12.6 µM (active) and 3.38 µM (active), respectively.

In the case of `Cc1ccccc1OCC(O)CNCCOc1ccc(C(N)=O)cc1` (stereo unspecified), the Potency result with TAB165 and in the assay on W2 was “inactive” in each case.

With `NC1C2CN(c3nc4c(cc3F)c(=O)c(C(=O)O)cn4-c3ccc(F)cc3F)CC12` (stereo unspecified), the Potency in the assay with W2 is 6.75 µM (active).

On to `COC(C(=O)C(O)C(C)O)C1Cc2cc3cc(OC4CC(OC5CC(O)C(O)C(C)O5)C(O)C(C)O4)c(C)c(O)c3c(O)c2C(=O)C1OC1CC(OC2CC(OC3CC(C)(O)C(O)C(C)O3)C(O)C(C)O2)C(O)C(C)O1` (stereo unspecified), for which the Potency in the assay with TAB165 is 0.141 µM (active); in the assay on W2, 0.426 µM (active).

`CCOC(C)=O`: the Potency result with TAB165 and in the assay with W2 was “inactive” each time.

Consider `CCCC(=O)Nc1ncnc2c1ncn2C1OC2COP(=O)(O)OC2C1OC(=O)CCC` (stereo unspecified), for which the Potency result in the assay with TAB165 and with W2 was “inactive” throughout.

`Nc1ncnc2c1ncn2[C@@H]1O[C@H](COP(=O)(O)OP(=O)(O)OP(=O)(O)O)[C@@H](O)[C@H]1O`: the Potency result with TAB165 and in the assay on W2 was “inactive” each time.
